Experimental data taken from the supplement of paper PMC6953052.
Where “and” joins values, the source holds several entries; their conditions need not be identical. Equal values may be shown once. Whole data set: some 1,700 compounds, median “fraction of GFP-LC3-positive cells (≥5 vesicles/cell)” near 0.43, cut for the highest 2% near 0.81. The entries come from a sample that favours the highest values as a whole.

The compounds below were run on CbCln3 Δex7/8/Δex7/8 GFP-LC3 cerebellar neuronal cells (assay: fraction of GFP-LC3-positive cells (≥5 vesicles/cell); higher = more autophagosome accumulation).
Procedure, shortened: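 Compound (~50 nL in DMSO) was pin-transferred in duplicate onto wild-type or mutant CbCln3 cerebellar cells stably expressing GFP-LC3, seeded at 2 × 10^3/well in 384-well plates, for 24 h at 33 °C. After fixation in 3.2% PFA, three fields per well were imaged at 10×. The value reported is the duplicate average of the fraction of cells meeting a vesicle-count threshold, with CellProfiler counting GFP-LC3 vesicles per cell and out-of-focus images excluded. Cells met the threshold at 5 or more vesicles.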

SMILES | fraction of GFP-LC3-positive cells
C[C@@H]1CC([C@H](O)CC2CC(=O)NC(=O)C2)C(=O)[C@@H](C)C1 (some centres not stated) [cycloheximide] | 0.481
C[C@@]1(CO)[C@H](O)CC[C@@]2(C)[C@H]1CC[C@H]1C[C@@H]3C[C@@]12CC[C@]3(O)CO [aphidicolin] | 0.623
CC(=O)OCC(=O)[C@H]1CC[C@H]2[C@@H]3CC[C@H]4C[C@H](O)CC[C@]4(C)[C@H]3C(=O)C[C@]12C [Alfadolone acetate] | 0.441
CCCCc1ccc(C(=O)O)nc1 [Fusaric acid] | 0.408
O=C1C=CC(=O)c2c(O)cccc21 [juglone] | 0.367
N#CC(C#N)=NNc1ccc(OC(F)(F)F)cc1 | 0.936
COc1cc2c(cc1OC)C(C)NCC2.Cl (configuration not stated) | 0.422
Cc1nccc2c1[nH]c1cc(O)ccc12.Cl.O [Harmol hydrochloride monohydrate] | 0.441
OC(c1ccccc1)(c1ccccc1)C1CCNCC1 [Azacyclonol] | 0.306
C/C(O)=C(\C#N)C(=O)Nc1cc(Br)ccc1Br | 0.547 and 0.552
O=C(CCCN1CCC2(CC1)C(=O)NCN2c1ccccc1)c1ccc(F)cc1 [Spiperone] | 0.376
C=C1[C@@H]2CC[C@H]3[C@]4(C)C[C@H](O[C@H]5O[C@H](CO)[C@@H](OS(=O)(=O)[O-])[C@H](OS(=O)(=O)[O-])[C@H]5OC(=O)CC(C)C)C[C@@H](C(=O)O)[C@H]4CC[C@]3(C2)[C@H]1O.[K+].[K+] [Atractyloside potassium salt] | 0.314
O.O.O.O=C1OC2(c3cc(Br)c([O-])cc3Oc3c2cc(Br)c([O-])[c]3[Hg][OH])c2ccccc21.[Na+].[Na+] (configuration not stated) [Merbromin] | 0.954
C[C@@H]1CC[C@@]2(NC1)O[C@H]1C[C@H]3[C@@H]4CC=C5C[C@@H](O)CC[C@]5(C)[C@H]4CC[C@]3(C)[C@H]1[C@@H]2C [Solasodine] | 0.378
CN1C[C@H](CNC(=O)OCc2ccccc2)C[C@@H]2c3cccc4c3c(cn4C)C[C@H]21 [Metergoline] | 0.238
c1ccc(C2CC2)c(OCC2=NCCN2)c1 | 0.404

SMILES | fraction of GFP-LC3-positive cells
CCNC(=O)[C@H]1O[C@@H](n2cnc3c(N)ncnc32)C(O)[C@H]1O (some centres not stated) [5'-N-Ethylcarboxamidoadenosine (NECA)] | 0.445
COc1cc2c(cc1O)C[C@H]1c3c(cc(O)c(OC)c3-2)CCN1C [Boldine] | 0.447
Cc1c(C(=O)c2cccc3ccccc23)c2cccc3c2n1[C@H](CN1CCOCC1)CO3 | 0.451 and 0.539
CC1=NCCc2c1[nH]c1cc(O)ccc21.Cl.O.O [Harmalol hydrochloride dihydrate] | 0.479
CC(=O)C(C)O.CC(Cc1ccccc1)NCCC(c1ccccc1)c1ccccc1 (configuration not stated) [Prenylamine lactate] | 0.266
C[C@H](N)C(=O)N[C@@H](C)C(=O)N[C@@H](Cc1ccccc1)C(=O)CCl | 0.742 and 0.818
CC(C)c1c(CN(C)C(C)Cc2ccccc2)n(C)n(-c2ccccc2)c1=O (configuration not stated) [Famprofazone] | 0.405
CC(C)(C)c1cc(C=C(C#N)C#N)cc(C(C)(C)C)c1O [tyrphostin 9] | 0.882
N#CC(C#N)=Cc1ccc(O)c(O)c1 | 0.348
CC(C)(C)c1cc(C=C(C#N)C#N)cc(C(C)(C)C)c1O | 0.718
N#CC(C#N)=Cc1cc(O)c(O)c(O)c1 | 0.46
COc1ccc(CC2c3cc(OC)c(OC)cc3CCN2C)cc1OC (racemic) [Laudanosine (R,S)] | 0.508
c1cncc([C@H]2CCCCN2)c1 [Anabasine] | 0.34
C[N+]1(C)C2CC[C@H]1C[C@@H](OC(=O)C(CO)c1ccccc1)C2.O=[N+]([O-])[O-] (some centres not stated) [Methylatropine nitrate] | 0.451
COc1ccc(CCN2CCC(Nc3nc4ccccc4n3Cc3ccc(F)cc3)CC2)cc1 [Astemizole] | 0.587
CC[N+]1(C)CCCC(OC(=O)C(O)(c2ccccc2)c2ccccc2)C1.[Br-] (configuration not stated) [Pipenzolate bromide] | 0.4
